Assay results reported in PubChem BioAssay (NCI).
This is part of a sample that, as a whole, favours compounds with a hit. Of some 83,000 tested, about 20% had one in any assay.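 A percent growth of 40 corresponds to 60% growth inhibition; 0 means no net growth; -100 means all cells died. Active threshold: below 10.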 The source made the active and inactive calls.

Legend:
Assay in all cases: NCI-60 one-dose screen, 48 h (100 = growth as untreated, 0 = no growth, -100 = all killed)
Conditions in all cases: 10 µM unless noted
RPMI-8226 leukemia = tested on: RPMI-8226 leukemia
OVCAR-8 ovarian = tested on: OVCAR-8 ovarian
OVCAR-5 ovarian = tested on: OVCAR-5 ovarian
OVCAR-4 ovarian = tested on: OVCAR-4 ovarian
SK-OV-3 ovarian = tested on: SK-OV-3 ovarian
IGROV1 ovarian = tested on: IGROV1 ovarian
OVCAR-3 ovarian = tested on: OVCAR-3 ovarian
HS 578T breast = tested on: HS 578T breast
NCI/ADR-RES ovarian = tested on: NCI/ADR-RES ovarian

Measured: growth

COc1ccc(-c2nnc(SCC(=O)Nc3ccc(C(=O)/C=C/c4cc(OC)c(OC)c(OC)c4)cc3)n2-c2ccccc2)cc1OC
inactive: RPMI-8226 leukemia 16.7% [100 µM] | OVCAR-8 ovarian 15.9% [100 µM] | OVCAR-5 ovarian 19.2% [100 µM] | NCI/ADR-RES ovarian 46% [100 µM]
active: OVCAR-4 ovarian -49% [100 µM] | SK-OV-3 ovarian -54.7% [100 µM] | IGROV1 ovarian -36.1% [100 µM] | OVCAR-3 ovarian -37% [100 µM] | HS 578T breast 4.23% [100 µM]

CCC(C)[C@H](NC(=O)Nc1cc(C(F)(F)F)cc(C(F)(F)F)c1)C(=O)N[C@@H](Cc1cn(C)cn1)C(=O)OC (stereo not given in full)
active: RPMI-8226 leukemia -65.7% [100 µM] | OVCAR-8 ovarian -78.3% [100 µM] | OVCAR-5 ovarian -93.7% [100 µM] | OVCAR-4 ovarian -96.7% [100 µM] | SK-OV-3 ovarian -100% [100 µM] | IGROV1 ovarian -81.5% [100 µM] | OVCAR-3 ovarian -97.6% [100 µM] | HS 578T breast -18.6% [100 µM] | NCI/ADR-RES ovarian -49.2% [100 µM]

CC(=O)Oc1cc2ccccc2cc1C(C)C
inactive: RPMI-8226 leukemia 109% | OVCAR-8 ovarian 104% | OVCAR-5 ovarian 98.9% | OVCAR-4 ovarian 108% | SK-OV-3 ovarian 104% | IGROV1 ovarian 123% | OVCAR-3 ovarian 115% | HS 578T breast 99.8% | NCI/ADR-RES ovarian 116%

C=CCN(C)C
inactive: RPMI-8226 leukemia 117% | OVCAR-8 ovarian 106% | OVCAR-5 ovarian 109% | OVCAR-4 ovarian 115% | SK-OV-3 ovarian 115% | IGROV1 ovarian 104% | OVCAR-3 ovarian 118% | HS 578T breast 98.1% | NCI/ADR-RES ovarian 106%

COc1ccc(NC(=O)/C=C(C)/C=C/C=C(C)/C=C/C2=C(C)CCCC2(C)C)cc1
inactive: RPMI-8226 leukemia 43.9% | OVCAR-8 ovarian 37% | OVCAR-5 ovarian 94.8% | OVCAR-4 ovarian 80.1% | SK-OV-3 ovarian 86.2% | OVCAR-3 ovarian 66.5% | HS 578T breast 87.9% | NCI/ADR-RES ovarian 80.1%

COc1ccc2cnc(N)c(C#Cc3cc(C(=O)Nc4ccc(CN5CCN(C)CC5)c(C(F)(F)F)c4)cnc3C)c2c1
active: OVCAR-5 ovarian -39.3% | HS 578T breast -16.3%
inactive: RPMI-8226 leukemia 48.1% | OVCAR-8 ovarian 75.4% | OVCAR-4 ovarian 58.2% | SK-OV-3 ovarian 69.4% | IGROV1 ovarian 28.8% | OVCAR-3 ovarian 93% | NCI/ADR-RES ovarian 78.1%

C[n+]1c2ccccc2c(Nc2ccc(NS(=O)(=O)CCCCN=C(N)N)cc2)c2ccc(N)cc21
inactive: RPMI-8226 leukemia 48.6% | OVCAR-8 ovarian 54.4% | OVCAR-5 ovarian 71.9% | OVCAR-4 ovarian 72.9% | SK-OV-3 ovarian 51% | IGROV1 ovarian 45.9% | OVCAR-3 ovarian 68.5% | HS 578T breast 34.5% | NCI/ADR-RES ovarian 97.5%

Cc1ccc(C(=O)Nc2ccc(CN3CCN(C)CC3)c(C(F)(F)F)c2)cc1C#Cc1cnc(N)c2ccc(F)cc12
active: RPMI-8226 leukemia -59.4% | OVCAR-8 ovarian -70.9% | OVCAR-5 ovarian -90.2% | OVCAR-4 ovarian -60.8% | IGROV1 ovarian -82.9% | OVCAR-3 ovarian -83.3% | HS 578T breast -30.2% | NCI/ADR-RES ovarian -52.4%

CCCCCCCCC1OC1CCCCCCCC(=O)O (stereo not given)
inactive: RPMI-8226 leukemia 98.4% | OVCAR-8 ovarian 101% | OVCAR-5 ovarian 108% | OVCAR-4 ovarian 115% | SK-OV-3 ovarian 95.3% | OVCAR-3 ovarian 108% | HS 578T breast 98.6% | NCI/ADR-RES ovarian 104%

O=C(N/N=C/c1ccccc1Cl)c1cccc2ccccc12
inactive: OVCAR-8 ovarian 82.2% | OVCAR-5 ovarian 104% | OVCAR-4 ovarian 103% | SK-OV-3 ovarian 98.6% | IGROV1 ovarian 106% | OVCAR-3 ovarian 110% | HS 578T breast 95.6% | NCI/ADR-RES ovarian 107%

OCCN1CCN(CC/C=C2/c3ccccc3Sc3ccc(C(F)(F)F)cc32)CC1
inactive: OVCAR-8 ovarian 88.5% | OVCAR-5 ovarian 82.4% | OVCAR-4 ovarian 66.5% | SK-OV-3 ovarian 73.1% | IGROV1 ovarian 55.8% | OVCAR-3 ovarian 80% | HS 578T breast 67.7% | NCI/ADR-RES ovarian 76.1%

Nc1cc2c(cc1Br)[nH]c(=O)c1ccccc12
inactive: OVCAR-8 ovarian 39.9% | OVCAR-5 ovarian 94% | OVCAR-4 ovarian 24.8% | SK-OV-3 ovarian 62.4% | IGROV1 ovarian 19% | HS 578T breast 73.3% | NCI/ADR-RES ovarian 63%
active: OVCAR-3 ovarian 2.99%

COc1cc(-c2nc(/C=C3/C(=O)Nc4ccccc43)c3ccccn23)cc(OC)c1OC
inactive: OVCAR-8 ovarian 32.8% | OVCAR-5 ovarian 82.9% | OVCAR-4 ovarian 76.4% | SK-OV-3 ovarian 74.2% | IGROV1 ovarian 51.6% | HS 578T breast 76.9% | NCI/ADR-RES ovarian 47.2%
active: OVCAR-3 ovarian -8.37%

O=C(Cc1ccccc1[N+](=O)[O-])c1ccc2c(c1)OCO2
inactive: OVCAR-8 ovarian 104% | OVCAR-5 ovarian 104% | OVCAR-4 ovarian 102% | SK-OV-3 ovarian 90.1% | IGROV1 ovarian 114% | OVCAR-3 ovarian 103% | HS 578T breast 93.3% | NCI/ADR-RES ovarian 106%

O=C1C(Cl)=C(SC2=NCCN2)C(=O)c2ccccc21
inactive: OVCAR-8 ovarian 65.8% | OVCAR-5 ovarian 97.4% | OVCAR-4 ovarian 80.5% | SK-OV-3 ovarian 93.5% | IGROV1 ovarian 49.9% | OVCAR-3 ovarian 46.8% | HS 578T breast 93.1% | NCI/ADR-RES ovarian 86.8%

CCN(CC)c1ccc2nc3ccc(N=Nc4ccc(O)cc4)cc3[n+](-c3ccccc3)c2c1
active: IGROV1 ovarian 8.59% | OVCAR-3 ovarian -15.4%
inactive: RPMI-8226 leukemia 30.6% | OVCAR-8 ovarian 56.8% | OVCAR-5 ovarian 113% | SK-OV-3 ovarian 89.7% | NCI/ADR-RES ovarian 101%

CCCCCCN(CCCCCC)CCC(=O)Nc1ccc(S(=O)(=O)c2ccc(NC(=O)CCN(CCCCCC)CCCCCC)cc2)cc1
inactive: RPMI-8226 leukemia 60.7% | OVCAR-8 ovarian 90.8% | OVCAR-4 ovarian 77.6% | SK-OV-3 ovarian 84.2% | IGROV1 ovarian 84.3% | OVCAR-3 ovarian 80.7% | NCI/ADR-RES ovarian 83.8%

COc1ccc(C(=O)CN2C(=O)NC(c3ccccc3)(c3ccccc3)C2=O)cc1
inactive: OVCAR-8 ovarian 95.2% | OVCAR-5 ovarian 98.7% | OVCAR-4 ovarian 99.8% | SK-OV-3 ovarian 102% | IGROV1 ovarian 115% | OVCAR-3 ovarian 107% | HS 578T breast 89.3% | NCI/ADR-RES ovarian 102%

CCCNC(=O)Oc1ccc(/C(=C(/CC)Cc2ccccc2)c2ccc(OCCN(CC)CC)cc2)cc1
inactive: RPMI-8226 leukemia 41.6% | OVCAR-8 ovarian 80.3% | OVCAR-4 ovarian 85.8% | SK-OV-3 ovarian 88.4% | IGROV1 ovarian 85.9% | OVCAR-3 ovarian 79.5% | HS 578T breast 59% | NCI/ADR-RES ovarian 75.3%

CN1CCN(Cc2ccc(NC(=O)c3cncc(C#Cc4c(N)ncc5ccc(F)cc45)c3)cc2C(F)(F)F)CC1
active: RPMI-8226 leukemia 5.38% | HS 578T breast -8.53%
inactive: OVCAR-8 ovarian 53.8% | OVCAR-4 ovarian 36.1% | SK-OV-3 ovarian 60% | IGROV1 ovarian 11% | OVCAR-3 ovarian 63.2% | NCI/ADR-RES ovarian 48.2%

Cc1c(C(N)=O)sc2c1c(=O)n(Cc1ccccc1)c1nnc(S(C)(=O)=O)n21
inactive: OVCAR-5 ovarian 135% | OVCAR-4 ovarian 64.5% | SK-OV-3 ovarian 103% | IGROV1 ovarian 106% | OVCAR-3 ovarian 79.6% | HS 578T breast 87.5% | NCI/ADR-RES ovarian 100%

CC[C@@H](C)/C=C(C)/C=C/C(=O)c1c(O)c(-c2ccc(OC(=O)[C@@]34CC[C@@](C)(C(=O)O3)C4(C)C)cc2)cn(O)c1=O
active: IGROV1 ovarian -18.6% | NCI/ADR-RES ovarian 3.91%
inactive: OVCAR-8 ovarian 20.4% | OVCAR-5 ovarian 55.7% | SK-OV-3 ovarian 28.3% | OVCAR-3 ovarian 30.1% | HS 578T breast 57.2%

COc1ccccc1CNCCCN1C(=O)c2ccc3c4c(ccc(c24)C1=O)C(=O)N(CCCNCc1ccccc1OC)C3=O
active: RPMI-8226 leukemia -31.8% | OVCAR-8 ovarian -47.1% | OVCAR-5 ovarian -27.4% | OVCAR-4 ovarian -96.5% | IGROV1 ovarian -58.2% | OVCAR-3 ovarian -59.9% | NCI/ADR-RES ovarian -2.55%
